Where “and” joins values, the source holds several entries; their conditions need not be identical. Identical values can stand only once. Results filed as inconclusive are left out. Calls of active or inactive are those of the source. Calls come from the whole dose curve; as a rule, active = well fitted cell-killing curve with a large enough effect in the repeat runs; inconclusive = weak or mixed curves, or effect the other way; inactive = no such curve, though single readings can be large or run the other way.
assay: qHTS assay to identify small molecule antagonists of the progesterone receptor (PR) signaling pathway - cell viability counter screen (AID 1346798); conditions: PR-UAS-bla HEK293T viability, CellTiter-Glo luminescence, 16 h; series mostly up to 92.4 µM; activity change, negative = cytotoxicity: at the top concentration; note: nearly all actives have a fitted effect of over 50% in size
Excerpt: National Center for Advancing Translational Sciences [NCATS]
NIH Chemical Genomics Center [NCGC]
U.S. Environmental Protection Agency [EPA]
National Institutes of Environmental Health Sciences [NIEHS]
National Toxicology Program [NTP]
U.S. Food and Drug Administration [FDA]
Progesterone receptor (PR), a nuclear hormone receptor, plays an important role in development, metabolic homeostasis and reproduction. It is activated by the steroid hormone progesterone. Endocrine disrupting chemicals (EDCs) and their interactions with steroid hormone receptors like PR causes disruption of normal endocrine function. To identify the compounds that inhibit PR signaling, a PR-UAS-bla GripTite cell line i.e. PR-UAS-bla HEK293T (Invitrogen, Carlsbad, CA, USA) containing a beta-lactamase reporter gene under the control of an UAS response element was used to screen Tox21 10K compound library. The cytotoxicity of the Tox21 compound library against the PR-bla cell line was tested in parallel by measuring the cell viability using CellTiter-Glo assay in the same wells.
Tox21 Assay Protocol Summary:
PR-UAS-bla HEK293T cells were dispensed at 3,000 cells/4 uL of assay medium containing 2% charcoal stripped FBS per well into black wall/clear-bottom 1536-well plates using a Multidrop Combi (ThermoFisher Scientific, Waltham, MA) dispenser. After the assay plates were incubated at a 37C and 5% CO2 for 4 hr, 23 nL of compounds dissolved in DMSO, positive controls or DMSO only was transferred to the assay plate by a Pintool station (Kalypsys, San Diego, CA), followed by addition of 1 uL of R5020 in assay medium using a Flying Reagent Dispenser (FRD, Aurora Discovery, San Diego, CA). The plates were incubated at 37C and 5% CO2 for 16 hr. Then 1 uL of LiveBLAzer B/G FRET substrate was added using a Flying Reagent Dispenser, the plates were incubated at room temperature for 2 hours, and fluorescence intensity was measured by an Envision plate reader (PerkinElmer, Shelton, CT). For cell viability readout that measures cytotoxicity, 4 uL/well of CellTiter-Glo reagent was added into the assay plates using a FRD. After 30 min incubation at room temperature, the luminescence intensity in the plates was measured using a ViewLux (PerkinElmer) plate reader.
% is set by controls: 0 for no effect and ±100 for the full control effect; potency is the fitted concentration of half-maximal effect.

| SMILES | activity change, negative = cytotoxicity | Potency |
| --- | --- | --- |
| Cc1cccc(CN2CCN(C(c3ccccc3)c3ccc(Cl)cc3)CC2)c1 (stereo not given) | 0.859% [at 42.5 µM] (inactive) |  |
| C[n+]1ccn(Cc2ccccc2)c1 | -4.47% (inactive) |  |
| CCC(N)(CO)CO | -11.5% (inactive) |  |
| Clc1ccc2n[nH]nc2c1 | -2.69% (inactive) |  |
| Oc1ccc(Cl)cc1Sc1cc(Cl)ccc1O |  | 54.4 µM (active) |
| CC1=C(/C=C/C(C)=C/C=C/C(C)=C/C=O)C(C)(C)CCC1 |  | 68.2 µM (active) |
| CCCCCCOC(=O)c1ccc(O)cc1 | -10.2% (inactive) |  |
| CCN(C(=O)N(CC)c1ccccc1)c1ccccc1 | -0.868% (inactive) |  |
| CCCN(CCC)C(=O)C(CCC(=O)OCCCN1CCN(CCOC(=O)Cc2c(C)n(C(=O)c3ccc(Cl)cc3)c3ccc(OC)cc23)CC1)NC(=O)c1ccccc1 (stereo not given) | -23.1% [at 42.5 µM] (inactive) |  |
| C/C=C(\C)C(=O)OCc1ccccc1 | 7.43% (inactive) |  |
| O=C1C=CC(=O)N1c1ccc(Cc2ccc(N3C(=O)C=CC3=O)cc2)cc1 | 0.344% (inactive) |  |
| CCCC(=O)OC[C@@H](OC(=O)CCC)[C@@H](OC(=O)CCC)[C@H](Cn1c2nc(=O)[nH]c(=O)c-2nc2cc(C)c(C)cc21)OC(=O)CCC | 22.9% [at 42.5 µM] (inactive) |  |
| CCc1cc(Cc2cc(CC)c(N)c(CC)c2)cc(CC)c1N |  | 68.6 µM (active) |
| OC1(c2ccc(Cl)c(C(F)(F)F)c2)CCN(CCCC(c2ccc(F)cc2)c2ccc(F)cc2)CC1 |  | 13.3 µM (active) |
| CCCCCOC(=O)CCCC | 2.85% (inactive) |  |
| CCCC/C=C/CCCCO | -0.927% (inactive) |  |
| CCCCN1C(=O)[C@@H]([C@H](O)C2CCCCC2)NC(=O)C12CCN(Cc1ccc(Oc3ccc(C(=O)O)cc3)cc1)CC2 | 3.51% (inactive) |  |
| COC(=O)c1cc(Cl)ccc1OC | -2.94% [at 42.5 µM] (inactive) |  |
| CCCCCCCCCCCCCCCCCC[N+](C)(C)C |  | 48.7 µM (active) |
| N#CSc1ccc(N)c([N+](=O)[O-])c1 | 31.6% (inactive) |  |

| SMILES | activity change, negative = cytotoxicity | Potency |
| --- | --- | --- |
| C[n+]1cc2c3c(ccc2c2ccc4cc5c(cc4c21)OCO5)OCO3 |  | 3.66 µM (active) |
| CN(C)[C@@H]1C(=O)C(C(N)=O)=C(O)[C@@]2(O)C(=O)C3=C(O)c4c(O)cccc4C[C@H]3C[C@@H]12 | -0.157% [at 42.5 µM] (inactive) |  |
| CCN(CC)CCCC(C)Nc1c2ccc(Cl)cc2nc2ccc(OC)cc12 (stereo not given) |  | 13.3 µM (active) |
| NNc1nc(-c2ccc(N)cc2)cs1 | 0.968% (inactive) |  |
| CCN(CCC#N)c1ccc(N=Nc2c(Cl)cc([N+](=O)[O-])cc2Cl)cc1 | -7.45% (inactive) |  |
| Cc1oc(-c2ccccc2)nc1CCC(=O)c1ccc(CC2SC(=O)NC2=O)cc1 (stereo not given) | 21.4% [at 42.5 µM] (inactive) |  |
| NC(=O)C1(N2CCCCC2)CCN(CCCN2c3ccccc3CCc3ccc(Cl)cc32)CC1 |  | 23.7 µM (active) |
| CCC(CN)=C(c1ccccc1)c1ccccc1 | -17.1% [at 42.5 µM] (inactive) |  |
| Oc1ccc(C2(c3ccc(O)cc3)CC3CC2C2CCCC32)cc1 (stereo not given) |  | 41.6 µM (active) |
| O=c1[nH]cnc2nc[nH]c12 | 3.4% [at 42.5 µM] (inactive) |  |
| CN1CCC(Nc2ncc3ncnc(Nc4ccc(F)c(Cl)c4)c3n2)CC1 |  | 16.8 µM (active) |
| CC[C@@]1(O)C(=O)OCc2c1cc1n(c2=O)Cc2c-1nc1ccccc1c2/C=N/OC(C)(C)C | -19.1% [at 42.5 µM] (inactive) |  |
| O=C1CCCCCN1SSN1CCCCCC1=O | 25.2% (inactive) |  |
| CCCCCCCC(=O)[O-].CCCCCCCC(=O)[O-].[Zn+2] | -4.11% [at 42.5 µM] (inactive) |  |
| Cc1cc(CCN2CCN(c3nsc4ccccc34)CC2)cc2c1NC(=O)CC2(C)C |  | 30.6 µM (active) |
| CCc1cc(SCc2sc(-c3ccc(C(F)(F)F)cc3)nc2CN2CCN(c3ccc(OC)cc3)CC2)ccc1OCC(=O)O |  | 4.86 µM (active) |
| O=C(OCC1CO1)C1CCCCC1C(=O)OCC1CO1 (stereo not given) | 17.9% (inactive) |  |
| CCC(Cl)C(Cl)C(Cl)CC(Cl)C(Cl)C(C)Cl (stereo not given) | -13.7% (inactive) |  |
| Clc1ccccc1C(c1ccccc1)(c1ccccc1)n1ccnc1 |  | 5.45 µM (active) and 29.8 µM (active) |
| Cc1nc(-c2ccc3c(c2)CCN(CCC2CCC(NC(=O)/C=C/c4ccc(F)cc4)CC2)CC3)no1 (stereo not given) | 0.293% [at 42.5 µM] (inactive) |  |
